target: AMP-activated protein kinase, AMPK (Homo sapiens) (UniProt P54646+O43741+P54619+Q9UGJ0+Q9Y478+Q13131+Q9UGI9); test: AMP-dependent Kinase enzyme assay. An in vitro enzyme assay that detects ADP turnover that is directly proportional to AMPK activity. This uses naive AMPK that is activated during the assay with MK-8722; format: functional; parameters: scale not given: direction of the effect not stated beside the values; settings: 30 µM

Compound	Percent Effect [%]
COC(=O)c1ccc(OCCn2cnc(C#N)n2)cc1	0.636
COc1ccc(CCC(C)Nc2cccc(SC)c2)cc1 (stereo not drawn)	-6.2
CCOc1ccccc1C(C(=O)O)N(C)Cc1nc(C)c[nH]1 (stereo not drawn)	7.59
COCCN1CC2(CCCN(Cc3cc(=O)c(OC)co3)C2)CCC1=O (stereo not drawn)	-2.15
O=C(C1CCCO1)N1CCC(n2cc(-c3ccsc3)nn2)CC1 (stereo not drawn)	4.03
CC(C(=O)NCC(C)(C)c1ccc(Br)cc1)n1cncn1 (stereo not drawn)	0.177
Cc1csc(C(C)(C)NCC(=O)N(C)Cc2ccc(C)o2)n1	-7.36
CN(C)CCN(Cc1ccc(C#N)cc1)C(=O)c1ccn(C)c(=O)c1	15.4
CC(C)(C)CC(NC(=O)N1CCC(C(N)=O)CC1)C(F)(F)F (stereo not drawn)	-1.73
COc1cccc(S(=O)(=O)N2CCN(C)[C@@H]3CS(=O)(=O)C[C@@H]32)c1	1.52
O=C(Cn1[nH]c2ccccc2c1=O)N1CCCC(CC2CC2)(C(=O)O)C1 (stereo not drawn)	-3.39
O=C1[C@@H]2C[C@H](O)CCN2C(=O)CN1CCSc1ccccn1	-5.57
Cc1nonc1CNC(=O)C(C)Oc1ccccc1F (stereo not drawn)	5.55
Clc1ccc2c(c1)C=C(CNC1CCc3ncnn3C1)CO2 (stereo not drawn)	12.6
O=C(CC1C=CCC1)N1CCc2ncnc(NCc3ccon3)c2CC1 (stereo not drawn)	21.6
N#Cc1cccc(N2CCCC(CO)(CCOc3ccccc3)C2)n1 (stereo not drawn)	3.31
CCCN(CCc1ccccn1)C(=O)Cn1cnnn1	4.35
CCC(O)CN1CCN(C(=O)CCSC)CC1 (stereo not drawn)	-2.43

Source: ChEMBL document CHEMBL3988442, “University of Dundee, Small-Polar-MMV Screening Library” (2021)
